An excerpt weighted towards active compounds, which were near 21% of everything screened.
Cycloheximide cs: affects cycloheximide protein synthesis inhibition readout, counter-screen; hit rate 12% among 300,000; max response, %; cell reporter, cycloheximide protein synthesis inhibition counterscreen; AID 2314; in the data active = max response mostly above about 13%, no sharp cut-off; inactive = mostly below about 14%; also: read at 38.3 µM for the half of the compounds with a filed dose; 0% is about no effect
Pf growth 96h: P. falciparum growth inhibition at 96 hours. P. falciparum luciferase reporter growth, 96 h. Potency, µM (series often up to 28.7 µM), for the others: top-dose activity change, negative = inhibition, hits mostly inhibitors. hit rate 6.9% among 320,000; also: potency is read from the fitted curve at half-maximal effect; % is scaled to controls: 0 for no effect and ±100 for the full control effect
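Compounds incubated with erythrocytes infected by luciferase-expressing P. falciparum (2% hematocrit, 0.05% parasitemia final) for 96 hours, 37 C in 5% CO2. Growth inhibition scored as decreased luciferase luminescence.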
AMA1 RON2 block: AMA1-RON2 (P. falciparum) interaction inhibition; AlphaScreen AMA1-biotinylated RON2 peptide binding; Potency, µM (top dose mostly 58.2 µM), inactives show at the highest dose activity change, negative = inhibition, actives largely listed as inhibitors; hit rate 0.2% among 360,000;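 also: potency is read from the fitted curve at half-maximal effect; 0% = vehicle wells and -100% = peptide control; nearly all actives have a fitted effect of over 45% in size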
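AMA1 (3D7) with his tag at 25 nM final met compounds first, then biotinylated RON2 peptide at 25 nM; detection used donor plus acceptor beads, 10 µg/mL apiece, read by AlphaScreen after 30 min at room temperature.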
Shiga inhibitor: Shiga toxin inhibition; inhibition, % at 38.7 µM; hit rate 9.2% among 290,000; Vero cells, Shiga toxin protein synthesis inhibition reporter; AID 2315; in the data active = inhibition mostly above about 28%, no sharp cut-off; inactive = mostly below about 43%; also: 0% is about no effect
Pf growth 48h: inhibits P. falciparum growth in the first generation, 48 h; P. falciparum luciferase growth in erythrocytes, 48 h; Potency, µM (titrated, usually from 28.7 µM), for inactives: top-dose activity change, negative = inhibition, actives largely listed as inhibitors; hit rate 5.9% among 310,000; also: potency is read from the fitted curve at half-maximal effect; % is scaled to controls: 0 for no effect and ±100 for the full control effect
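Growth was read as firefly luciferase luminescence after a 48 h, 37 C, 5% CO2 exposure of compounds to reporter-bearing P. falciparum cultures (0.1% parasitemia, 2% hematocrit final) in Albumax-supplemented RPMI 1640.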
HCV inhibitor: HCV inhibition; Huh7.5.1 HCVcc-Cre infection, luciferase reporter, 44 h; Potency, µM (highest dose often 41.8 µM), without a hit: top-dose activity change, negative = inhibition, most hits filed as inhibitors; hit rate 3.4% among 340,000; also: potency is read from the fitted curve at half-maximal effect; % is scaled to controls: 0 for no effect and ±100 for the full control effect
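HCVcc-Cre virus at an moi near 0.5 was added right after compound to cells cultured 4 h from seeding (1,000 cells/well). Luciferase activity was determined 44 h later, 15 min after substrate addition at RT.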
Starred values were filed as active, the others as inactive; [ ] = another dose, or the depositor's remark. Unless noted, calls follow the shape of the dose curve; as a rule, active = well fitted curve in the direction sought with a large enough effect; inconclusive = small, poorly fitted or top-dose-only effect, or another doubt; inactive = no such curve, though single readings can be large; an effect the other way counts as inactive or inconclusive.

Results for Cc1ccc2c(c1)NC(=O)CC(c1ccccc1)=N2 ?
Cycloheximide cs: 40.1*; Pf growth 96h: -16.5%; AMA1 RON2 block: -4.4%; Shiga inhibitor: 63.0*; Pf growth 48h: 116.3%; HCV inhibitor: 3.16µM*

What do the screens show for `COc1cccc(C(=O)Nn2cnnc2)c1OC`?
Cycloheximide cs: -3.8; Pf growth 96h: 2.08µM*; AMA1 RON2 block: 0.0%; Pf growth 48h: 8.4%; HCV inhibitor: 18.7%

What do the screens show for `CCN1C(=O)[C@H]2[C@H]3CN=C(SCc4ccc(C)cc4)N3[C@@](Cc3ccccc3)(C(=O)OC)[C@H]2C1=O`?
AMA1 RON2 block: -5.1%; HCV inhibitor: 0.316µM*

What do the screens show for `COc1ccccc1CCNC1CCC(C(C)(C)C)CC1` (stereo unspecified)?
Cycloheximide cs: -5.7; Pf growth 96h: 2.62µM*; AMA1 RON2 block: -8.3%; Shiga inhibitor: 32.3; Pf growth 48h: 2.33µM*; HCV inhibitor: inconclusive

Results for O=C(NCc1cccnc1)NC1CCCCC1 ?
Cycloheximide cs: 10.9; Pf growth 96h: -23.5%; AMA1 RON2 block: -1.3%; Shiga inhibitor: 2.6; Pf growth 48h: 22.3%; HCV inhibitor: 16.5%

What do the screens show for `CSc1nc(-c2ccccc2)nn1S(=O)(=O)c1ccc(Cl)cc1`?
Cycloheximide cs: -2.3; AMA1 RON2 block: 8.9%; Shiga inhibitor: -4.3; Pf growth 48h: 3.4%; HCV inhibitor: 7.1%

What do the screens show for `CCOC(=O)COc1ccccc1/C=C1/NC(=O)NC1=O`?
Cycloheximide cs: -3.6; Pf growth 96h: 10.4µM*; AMA1 RON2 block: -3.2%; Shiga inhibitor: -5.2; Pf growth 48h: 13.5%; HCV inhibitor: -15.3%

What do the screens show for `CCOC(=O)c1sc(NC(=O)c2ccccc2)cc1C`?
Cycloheximide cs: 69.6*; Pf growth 96h: inconclusive; AMA1 RON2 block: 12.2%; Shiga inhibitor: 121.8*; HCV inhibitor: inconclusive

Results for COc1ccc(NC2CCCN(C(=O)c3ccccc3C(F)(F)F)C2)cc1 (stereo unspecified) ?
Cycloheximide cs: 7.9; Pf growth 96h: 26.9%; AMA1 RON2 block: -11.9%; Shiga inhibitor: 5.4; Pf growth 48h: -14.4%; HCV inhibitor: 2.8%

What do the screens show for `Cc1cccc(OCCn2c(S(=O)(=O)O)nc3ccccc32)c1`?
Cycloheximide cs: -0.5; Pf growth 96h: -1.8%; AMA1 RON2 block: -1.3%; Shiga inhibitor: 0.9; Pf growth 48h: 2.0%; HCV inhibitor: 7.9%

How did Cc1cccc(N(C)S(=O)(=O)c2nnc(NC(=O)c3ccco3)s2)c1 do in these assays?
Cycloheximide cs: -1.9; Pf growth 96h: inconclusive; AMA1 RON2 block: -8.3%; Shiga inhibitor: -6.0; Pf growth 48h: 12.3%; HCV inhibitor: -1.5%

What do the screens show for `CN(C)c1ccc(N=Nc2cccc3ccoc23)cc1`?
Cycloheximide cs: 55.6*; Pf growth 96h: 203.1%; AMA1 RON2 block: 14.1µM*; Shiga inhibitor: 136.8*; Pf growth 48h: inactive; HCV inhibitor: -16.2%

How did O=C(CSC1=NC2(CCCCC2)N=C1c1ccccc1)Nc1ccc2c(c1)OCCO2 do in these assays?
Cycloheximide cs: 7.0; Pf growth 96h: inconclusive; AMA1 RON2 block: 0.0%; Shiga inhibitor: 18.8; Pf growth 48h: 10.4µM*; HCV inhibitor: 11.2µM*

What do the screens show for `C=CCc1c(C)nc(-c2ccccc2)nc1N/N=C(\C)c1ccc(N)cc1`?
Cycloheximide cs: 10.2; Pf growth 96h: -3.6%; AMA1 RON2 block: 3.6%; Shiga inhibitor: 28.4; Pf growth 48h: inconclusive; HCV inhibitor: inconclusive

Results for Cc1ccc(C)c(S(=O)(=O)N2CCN(C(=O)c3n[nH]c(=O)c4ccccc34)CC2)c1 ?
Pf growth 96h: inconclusive; AMA1 RON2 block: 1.6%; Pf growth 48h: inconclusive; HCV inhibitor: -2.8%

Results for CN(C)CCN(C(=O)/C=C/c1cccs1)c1nc2ccc(F)cc2s1 ?
Cycloheximide cs: 4.2; Pf growth 96h: 10.4µM*; AMA1 RON2 block: -18.9%; Shiga inhibitor: 6.1; Pf growth 48h: -22.9%; HCV inhibitor: -19.5%

What do the screens show for `CCCC(=O)N(Cc1cc(=O)[nH]c2ccccc12)c1ccc(C)cc1C`?
Cycloheximide cs: -3.4; Pf growth 96h: inconclusive; AMA1 RON2 block: -5.0%; Shiga inhibitor: -4.3; Pf growth 48h: inconclusive; HCV inhibitor: -17.9%

Results for CN(C)CCCN(C(=O)c1cc(-c2cccs2)nc2ccccc12)c1nc2ccc(F)cc2s1 ?
Cycloheximide cs: -0.8; Pf growth 96h: 2.08µM*; AMA1 RON2 block: inconclusive; Shiga inhibitor: -9.9; Pf growth 48h: 3.29µM*; HCV inhibitor: inconclusive

Results for COCC(C)NC(=O)CSc1nc2ccccc2n1CCc1ccccc1 (stereo unspecified) ?
Cycloheximide cs: -4.2; Pf growth 96h: 10.4µM*; AMA1 RON2 block: 8.2%; Shiga inhibitor: -22.6; Pf growth 48h: -22.7%; HCV inhibitor: -9.9%

What do the screens show for `CCOC(=O)c1c(CSc2cccs2)n(C)c2cc(Br)c(O)c(CN(C)C)c12`?
Cycloheximide cs: -1.8; Pf growth 96h: 14.9%; AMA1 RON2 block: -33.7%; Shiga inhibitor: 14.6; Pf growth 48h: 13.1µM*; HCV inhibitor: inconclusive

Results for CCC(CO)Oc1cc(NCc2ccc(OC)cc2)c2ncn(C(C)C)c2c1 (stereo unspecified) ?
Pf growth 96h: inconclusive; AMA1 RON2 block: -24.2%; Pf growth 48h: 14.7µM*; HCV inhibitor: inconclusive

What do the screens show for `CCOc1ccc(C(=O)NC(=S)Nc2ccccn2)cc1[N+](=O)[O-]`?
Cycloheximide cs: 15.1*; Pf growth 96h: 23.9%; AMA1 RON2 block: 12.5%; Shiga inhibitor: 30.6; Pf growth 48h: 34.3%; HCV inhibitor: 11.0%

Results for CC1(c2ccccc2Cl)NC(=O)N(CC(=O)NCc2ccco2)C1=O (stereo unspecified) ?
Cycloheximide cs: 6.0; Pf growth 96h: 23.9%; AMA1 RON2 block: -9.2%; Shiga inhibitor: -5.7; Pf growth 48h: inactive; HCV inhibitor: -1.2%

Results for Cc1nc(C(F)(F)F)ccc1C(=O)N1CCC1(C)C(=O)NS(=O)(=O)c1ccc2ccccc2c1 (stereo unspecified) ?
AMA1 RON2 block: 10.0%

Results for CCN(CC)CCCn1c2c(c(SCC(=O)Nc3ccc(OC(F)(F)F)cc3)nc1=O)CCC2 ?
Pf growth 96h: inconclusive; AMA1 RON2 block: 14.2%; Pf growth 48h: inconclusive; HCV inhibitor: 10µM*

What do the screens show for `CCOC(=O)CC1=Nc2ccccc2NC(=O)C1`?
Cycloheximide cs: -4.1; AMA1 RON2 block: 18.4%; Shiga inhibitor: -25.1; Pf growth 48h: 14.2%; HCV inhibitor: 8.7%

How did COc1ccc(S(=O)(=O)N2CCCCC2)cc1NC(=O)C1CC(=O)N(Cc2ccccc2)C1 (stereo unspecified) do in these assays?
Pf growth 96h: 11.7µM*; AMA1 RON2 block: 3.2%; Pf growth 48h: 13.1µM*; HCV inhibitor: -2.5%

Results for COC(=O)[C@H](C)NC(=O)NC(C)CCc1ccccc1 (stereo partly specified) ?
Cycloheximide cs: -5.7; AMA1 RON2 block: 7.4%; Shiga inhibitor: -16.3; Pf growth 48h: -15.7%; HCV inhibitor: 8.3%
